Assay results taken from PubChem BioAssay AID1745845 (National Center for Advancing Translational Sciences (NCATS), 2022).
Values joined by “and” are separate entries in the source; they are usually repeats but may differ in a detail not shown here. Identical values can stand only once. Out of some 360,000 compounds screened, about 2,600 (0.72%) were called active. Roughly 5% stayed inconclusive and do not appear here. Calls follow the shape of the dose curve; as a rule, active = well fitted inhibition curve with a large enough effect; inconclusive = small, poorly fitted or top-dose-only effect; inactive = no such curve, though single readings can be large or run the other way. The list comes from a sample in which actives are over-represented; it also holds similar structures and randomly drawn compounds.

assay: Primary qHTS for Inhibitors of ATXN expression; settings: HEK-293 ATXN2-luciferase reporter, luminescence, 24 h; series mostly up to 57 µM; activity change, negative = inhibition: at the top concentration; also: nearly all actives have a fitted effect of over 55% in size
Description: University of Utah School of Medicine, Salt Lake City, Utah
Spinocerebellar ataxia type 2 (SCA2) is a multisystem neurodegenerative disease caused by a dominantly acting mutation leading to expansion of a polyQ domain in the ataxin-2 protein (ATXN2). SCA2 patients develop progressive ataxia and later lose function in other neuronal systems. Prominent parkinsonian signs develop in some patients. Like many neurodegenerative disorders, no symptomatic or disease-modifying treatments are known.
The primary objective of the proposed research is to identify compounds inhibiting ATXN2 expression and to test them for efficacy in SCA2 mouse models. We have developed a cell-based assay paired with an in vivo mouse model using identical luciferase expression constructs. This approach takes advantage of an ATXN2-luciferase transgene, with the luciferase gene flanked by the upstream and downstream portions of the ATXN2 gene. Here we describe a 5-7 dose quantitative high thoroughput screen (qHTS) for compounds lowering ATXN2 expression. We screened the NIH Molecular Libraries Small Molecule Repository (MLSMR) and NCGC's mechanistically annotated (MIPE) and drug repurposing (NPC) collections of compounds for lowering expression of an ATXN2-luciferase reporter in HEK-293 cells. The assay is a multiplexed cell viability assay to ensure target reduction in the absence of cytotoxicity. Secondary qHTS assays included a CMV-luciferase reporter expressed in HEK-293 cells as well as a biochemical assay using recombinant luciferase to detect inhibitors of the reporter enzyme. Compounds that inhibit ATXN2 expression but is not cytotoxic were selected for confirmatory and secondary screens.
PROTOCOL TABLE (as described by Inglese J, Shamu CE and Guy RK. 2007)
SEQUENCE No. (e.g., 1, 2, 3, etc.); […] (e.g., Cells, Incubation, Reagent, etc.); VALUE; DESCRIPTION.
1; Cells; 4 uL; white, solid bottom, 1536-well Greiner assay plate.
2; Incubation; 2 hr; 37 degree C in 5% humidified CO2.
3; Compounds; 23 nL; Kalypsis pintool (Wako USA) equipped with a 1536-well pin head.
4; Incubation; 24 hr; 37 degree C in 5% humidified CO2.
5; Reagent; 1 uL; Gly-Phe-7-Amino-4-trifluoromethylcoumarin.
6; Incubation; 30 min; 37 degree C in 5% humidified CO2.
7; Detection; Fluorescence; ViewLux plate reader (PerkinElmer).
8; Reagent; 3 uL; SteadyGlo luciferase solution (Promega).
9; Incubation; 5 min; room temperature.
10; Detection; Luminescence; ViewLux plate reader (PerkinElmer).
NOTES (numbers refer to Sequence numbers above)
1. S2 cells expressing ATXN2-luciferase reporter were suspended in phenol-red free DMEM and dispensed in assay plates using a Multidrop Combi dispenser (Thermo Fisher Scientific).
2. Assay plates were incubated. Evaporation was prevented by covering assay plates with metal lids containing holes to allow gas diffusion.
3. Compounds were added in a dose response manner with the final concentrations of 57, 11.4, 2.28, 0.46, 0.091, 0.018, 0.0037 uM. Vehicle-only plates, with DMSO being pin-transferred to columns 5-48, were inserted uniformly at the beginning and the end of each library to monitor and record any shifts in assay performance.
5. 125 uM Gly-Phe-7-Amino-4-trifluoromethylcoumarin (MP Biomedicals) working concentration was used at a final concentration of 25 uM.
7. To assess cell viability; the assay plates were read using the ViewLux high-throughput CCD imager (PerkinElmer), wherein single end-point fluorescence measurement was acquired (excitation 405/10; emission 540/25 nm).
8. Detection reagent SteadyGlo Luciferase (Promega) was added to the assay plate.
10. Luminescence is then measured on the ViewLux imager equipped with a clear emission filter using a 2 sec exposure. All screening operations were performed on a fully integrated robotic system (Kalypsys) containing one RX-130 and two RX-90 anthropomorphic robotic arms (Staubli).
[…]
% is scaled to controls: 0 for no effect and ±100 for the full control effect; potency is read from the fitted curve at half-maximal effect.

Potency, active:
O=C(CSc1cccc2cccnc12)N/N=C/c1cccnc1 22.4 µM, C/C(=N\NC(=O)c1ccccc1F)c1ccccn1 3.98 µM, O=c1oc2ccccc2cc1-c1cn(-c2ccccc2)c(=S)[nH]1 8.91 µM, CCCCC(=O)NC(c1ccc(OC)c(OC)c1)c1ccc2cccnc2c1O (centres undefined) 5.01 µM, Cc1ccc2[nH]c(=O)c(CN(CCCN(C)C)C(=O)Nc3cccc(Cl)c3)cc2c1 15.8 µM, CCC1CCCCN1CCCNC(=O)c1cc2c(Cl)nc3ccccc3c2s1 (centres undefined) 22.4 µM and 31.6 µM, COc1ccc(CS(=O)/C(Cl)=C(/Cl)C(=O)Nc2ccc(OC)nc2)cc1 (centres undefined) 2.12 µM, CC(=O)NC(c1cccs1)c1cc(Br)c2cccnc2c1O (centres undefined) 5.01 µM, O=C(CCl)N(Cc1cccc([N+](=O)[O-])c1)c1cccc(Cl)c1 2.38 µM, Oc1c(Cl)cc(Cl)c(Cl)c1Cc1c(O)c(Cl)cc(Cl)c1Cl 28.2 µM, COc1cc(NC(=O)c2[nH]cnc2C(N)=O)cc(C(=O)Nc2cccc(C(F)(F)F)c2)c1 10 µM, CC(C)(C)c1ccc(Oc2ccc(N)cc2)cc1 2.82 µM, COc1cccc(CNCCc2c[nH]c3ccccc23)c1OCc1ccccc1F 20 µM, COc1ccc(C2CC(c3ccccc3)=NN2C(=O)c2ccc(Cl)c([N+](=O)[O-])c2)cc1 (centres undefined) 28.2 µM, Cc1cc(N/N=C\c2ccc(Br)cc2)nc(-n2nc(C)cc2C)n1 10 µM, O=C(Nc1nc2ccc([N+](=O)[O-])cc2s1)c1ccc(S(=O)(=O)N2CCCc3ccccc32)cc1 13.4 µM, O=[N+]([O-])c1ccc(C=Nc2ccc(Cl)cc2Cl)s1 12.6 µM, CN(C)CCCN(C(=O)c1ccc(S(=O)(=O)N2CCCCCC2)cc1)c1nc2ccc(Br)cc2s1 31.6 µM, CCc1ccc(CNC(=O)C2CCN(c3nnc(C)c4c(C)n(-c5ccc(C)cc5)nc34)CC2)cc1 31.6 µM

Activity change, negative = inhibition, inactive:
Clc1cccc(-n2ncc3c(NCCc4ccccc4)ncnc32)c1 8.97%, COC(=O)c1nc(NC(=O)c2ccccc2)n[nH]1 -7.98%, COc1cc(/C=C/C(N)=O)cc(OC)c1OC 17.2%, CCN(CC)CCOC(=O)c1ccc(NC(=O)CNC(=O)c2ccccc2)cc1 2.24%, COC(=O)Nc1nc2ccc(C(=O)C3CC3)cc2[nH]1 0.457%, Cc1ccccc1-c1nc(SCC(=O)N(C)c2ccccc2)c2c(=O)n(C)c(=O)n(C)c2n1 6%, O=C(NC(=O)c1ccccc1)Nc1ccccc1O -7.29%, CC(=O)O[C@]1(C(C)=O)CC[C@@H]2[C@@H]3C[C@H](C)C4=CC(=O)CC[C@]4(C)[C@H]3CC[C@@]21C 11.3%, CN(C)CCNC(=O)Nc1cccc(Cl)c1Cl 1.81%, CCOc1ccc(NS(=O)(=O)c2ccc(N)cc2)nn1 8.26%, O=C(CNC(=O)c1cccnc1)N/N=C/c1cc(Br)c(O)c(Br)c1 5.36%, O=C(CSc1nc2c(c(=O)[nH]1)CN(Cc1ccc3c(c1)OCO3)CC2)Nc1cc(F)ccc1F 15.6%, CO/N=C(/C(=O)N[C@@H]1C(=O)N2C(C(=O)O)=C(Cn3nnc(C)n3)CS[C@H]12)c1csc(N)n1 2.99%, CCOc1ccc(CNCCSc2nnnn2C)cc1 8.83%, Cc1ccc(S(=O)(=O)N2CCc3cc(C(=O)Nc4ccc(Cl)cc4C)ccc32)cc1 2.14%, COc1ccc(OCC(O)CNCCNc2nccc(C(F)(F)F)n2)cc1 (centres undefined) -14.1%, O=C1c2c(O)cccc2[C@@H]([C@@H]2O[C@H](CO)[C@@H](O)[C@H](O)[C@H]2O)c2cc(CO)cc(O)c21 10.2%, COC(=O)c1c(NC(=O)C(C)Oc2ccc(Cl)c(C)c2)sc(C)c1C (centres undefined) 5.21%, CCC1=Nc2cc(C(=O)NCCCOC(C)C)ccc2Sc2ccc(C)cc21 -5.7%, Cc1cc(O)ccc1-c1cc(C(=O)NCc2cc(C(F)(F)F)cc(C(F)(F)F)c2)[nH]n1 -9.72%, CCn1c(-c2nonc2N)nc2c(C#CC(C)(C)O)ncc(OC[C@H]3CCCNC3)c21 -12.9%, CCc1nc2c(OCCC3CCCCC3)cccn2c1N(C)C(=O)c1ccco1 0%, Cc1cc(Nc2ccc(Br)cc2)nc2ccccc12 -28.1%, COC(=O)c1cc(Cl)c(NC(C)=O)cc1OC 16.7%, COc1cccc(CNC(=O)C2CCC(CNS(=O)(=O)c3cccs3)CC2)c1 (centres undefined) -0.375%, NN=C(NN=Cc1ccccc1)c1ccccc1 59.1%, Cc1ccc(S(=O)(=O)N(CC(=O)N/N=C/c2ccc(F)cc2)c2cccc3cccnc23)cc1 -22.9%, COc1ccccc1CNC(=O)c1ccc(NC(=O)N2CC(C)Sc3ccccc32)cc1 (centres undefined) 0.839%, CC(C)Oc1ccc(CN2CCC(n3nccc3NC(=O)c3cccnc3)CC2)cc1 -14.9%, CCOC(=O)C(NC(C)=O)C(=O)Nc1ccc(OC)cc1 (centres undefined) -27.3% [at 11.3 µM], O=C(CSc1oc(-c2ccco2)nc1S(=O)(=O)c1ccc(Cl)cc1)c1ccccc1 -10.6%, CN(c1ccccc1)S(=O)(=O)c1ccc(Cl)c(C(=O)NCCc2c[nH]c3ccccc23)c1 0.602%, O=C(O)CSc1c2c(nc3cc(C(=O)Nc4cccc(C(F)(F)F)c4)ccc13)CCCC2 1.19%, CC(C)OCCCn1c(SCC(=O)c2ccccc2)nc2c(sc3ccccc32)c1=O -1.85%, CCOc1cccc2c1N[C@@H](c1ccc(C(=O)O)cc1)[C@H]1CC=C[C@@H]21 -5.41%, CCc1ccc(NC(=O)c2sc3nc4c(cc3c2N)CN(CC)CC4)cc1 -30%, O=C(NC(c1ccc(Cl)cc1)c1cnccn1)C1CCN(Cc2ccc(Cl)cc2)CC1 (centres undefined) -9.15%, O=C(Nc1ccnn1C1CCN(Cc2cccc(OCCO)c2)CC1)C1CCCC1 6.2%, Cn1c(=O)nc2n(-c3ccc(Br)cc3)c3cccc(Cl)c3cc-2c1=O 0.426%, CCOc1ccc(Nc2oc(/C=C/c3ccc(F)cc3)nc2C#N)cc1 -1.28%, Fc1ccc(-n2ncc3c(Nc4ccc(Oc5ccccc5)cc4)ncnc32)cc1 17.8%, COc1ccc(-c2nc(Cn3c(=O)cc(C)c4c(C)nn(-c5ccccc5)c43)c(C)o2)c(OC)c1 7.3%, Cc1cccc(N2CCN(C(=O)c3ccc4c(c3)CCN4S(=O)(=O)c3ccccc3)CC2)c1C -26.9%, CCCCN1CCC(CNC(=O)c2c3n(c4ccccc24)CCCO3)CC1 53%, O=C(CSc1ncn[nH]1)Nc1ccc(Br)cc1Br 20.4%, CC(=O)c1cccc(-c2cnc3c(NC=O)cc(-c4ccc(N(C)C)cc4)cn23)c1 0%, CCCCC[C@H](C)N1C[C@@H](COCc2ccccc2)Oc2cc(N3CCC[C@@H]3CO)ccc2S1(=O)=O -22.8%, CC(C(C)N1CC(=O)NC(=O)C1)N1CC(=O)NC(=O)C1 (centres undefined) -9.63%, COc1ccc(-c2cc(NC=O)c3ncc(-c4ccccc4)n3c2)cc1OC -24.3%, COc1cccc(CN2CCC(C(=O)NC(c3ccc4c(c3)OCO4)c3ccccn3)CC2)c1 (centres undefined) -4.28%, CCCn1c2ccccc2c2cnn(CC(=O)NCCCN3CCCCC3CC)c(=O)c21 (centres undefined) -19.6%, CC(C)(c1ccccc1)c1ccc(OCCN2CCCC2)cc1 -18.9%, CC(Nc1ccc(-c2nc(-c3ccco3)no2)cc1[N+](=O)[O-])c1ccccc1 (centres undefined) 30.4%, O=C(Cc1ccc(Cl)cc1)c1ccccc1 45.8%, CC(Oc1ccc(Br)cc1)C(=O)NC1CCCCCC1 (centres undefined) -17.4%, Cc1cccc(-n2c(=O)c3c(c4cc(C)ccc4n3C)n(CC(=O)Nc3ccccc3Cl)c2=O)c1 15.8%, Cc1cc(C(=O)COC(=O)CCCN2C(=O)c3ccccc3C2=O)c(C)n1C 10.3%, COc1ccc(CC(N)c2csc(NC(=O)Cc3ccccc3)n2)cc1 (centres undefined) 0%, CC(=O)N1CCCc2cc(S(=O)(=O)CCC(=O)N3CCN(c4ccccc4)CC3)ccc21 -7.04%, O=C(NCCc1ccccc1)C(=O)NCC(c1ccco1)S(=O)(=O)c1ccccc1 (centres undefined) 4.42%, O=C(NCc1ccc(F)cc1)c1ccc2nc(N3CCCCC3)sc2c1 8.82%, COc1ccc(Sc2ccc(NC(=O)c3cccc(Cl)c3)cc2C#N)cc1 -0.357%, CCOc1ccc(NC(=O)Cn2c(C)ccc(C#N)c2=O)cc1 -0.689%, CC1=NNC(=O)C1CCC(=O)N/N=C(\C)c1ccc(Cl)cc1 (centres undefined) 1.5%, N#C/C=C/N1CCN(Cc2ccc3c(c2)OCO3)CC1 12.5%, CCCCN1CC(COCc2ccccc2)OCCS1(=O)=O (centres undefined) 7.62%, COc1c(C)cc(C(O)c2ncc(-c3cccc(C(F)(F)F)c3)[nH]2)cc1C (centres undefined) -29.7%, CC(=O)c1cccc(-c2cnc3c(NC=O)cc(-c4cccc(C(=O)N(C)C)c4)cn23)c1 -7.72%, CN(CC(=O)Nc1ccccc1F)S(=O)(=O)c1ccc2c(c1)c(=O)n(C)c(=O)n2C 1.48%, CC(C)Cn1c(C2CC(=O)N(c3ccccc3Cl)C2)nc2ccccc21 (centres undefined) 0.8%, O=c1cc(CSc2ncn[nH]2)[nH]c2ccc(F)cc12 16%, COCC(C)NS(=O)(=O)c1ccc(N2CCCCS2(=O)=O)cc1 (centres undefined) -1%, CC(C)c1ccc(NC(=O)c2ccc(Cn3nc(N4CCN(c5ccccc5)CC4)ccc3=O)o2)cc1 0.267%, COC1C(CO)OC(n2cnc3c(=S)nc(N)[nH]c32)C1O (centres undefined) -17%, CCOc1ccccc1CNC(=O)c1ccc(-n2c(C)cc3c2CCC(C)C3)cc1 (centres undefined) 0%, CN1CCN(CCCNC(=O)c2cc3c(=O)oc4ccccc4c3s2)CC1 1.64%, C[C@@H]1CCC[C@H](C)N1CCCC(O)(c1ccccc1)c1ccccn1 (some centres undefined) -0.369%, COC(CCN(C)C)(c1ccccc1)c1ccccc1 6.23%, OC(c1ccccc1)(c1ccccc1)C1CCN(CCCOc2ccccc2)CC1 0%, CN(C)CCN(C(=O)C1CCCCC1)c1nc2cc3c(cc2s1)OCO3 -25.9%
